ChEMBL document CHEMBL3988442, “University of Dundee, Small-Polar-MMV Screening Library” (2021)
Among all 69,000 compounds or so, about 950 (1.4%) showed an effect of 50% or more. The sample holds strong results, similar compounds and a random draw of the others, so the mix is not that of the screen.

system: Mycobacterium tuberculosis; assay: Cornell M. t heat shock assay; assay type: functional, organism-based; parameters: dose or concentration left out as unconfirmed; note: in the data most compounds retested in dose-response had high values

Compound	Percent Effect
O=C(NC1CCCC1)c1nc2c(o1)CN(C(=O)CO)C2	10.14%
NC(CC1CCCC1)c1ccc(Oc2ccccc2)cc1 (stereo not drawn)	102.825%
c1cnnc(N2CCCC2CNCc2nc(-c3ccco3)no2)c1 (stereo not drawn)	13.72%
Cn1cc(CNC2CC3(CCN(S(C)(=O)=O)CC3)c3ccccc32)cn1.O=C(O)C(F)(F)F (stereo not drawn)	36.25%
CN1CCN(C(=O)Cn2nc(C(F)(F)F)c(Br)c2C2CC2)CC1	82.35%
Cn1ncc2ccc(C3CCCN(Cc4cccs4)C3)nc21 (stereo not drawn)	13.99%
CNC(=O)c1cc2c(nc1NCC1CC1)CCN(CC1CC1)CC2.O=C(O)C(F)(F)F.O=C(O)C(F)(F)F	-24.38%
Cl.O=C(O)CC1CN(Cc2ccccc2)CCO1 (stereo not drawn)	70.76%
Cn1cc(N2C(=O)CC[C@@H]3[C@H]2CCN3Cc2nccs2)cn1.O=C(O)C(F)(F)F	-19.88%
CC(C)(C)c1cc(NC(=O)CN2CCCC2Cn2cccn2)on1 (stereo not drawn)	77.39%
CCc1c(C)sc2ncnc(N3CC[C@@H](N4CCC(O)CC4)[C@H](O)C3)c12	10.29%
O=C(O)C(F)(F)F.O=C1CC[C@H]2[C@@H](CCN2Cc2ccco2)N1	9.652%
Cc1csc(CN2CCC[C@]3(C[C@@H](Oc4ccccn4)CO3)C2)n1.O=C(O)C(F)(F)F.O=C(O)C(F)(F)F	-18.33%
O=C(O)C(F)(F)F.c1ccc(CN2Cc3nccn3CC(Cn3cncn3)C2)nc1 (stereo not drawn)	-29.71%
O=C(Nc1nc2c(s1)CCC2)NC1CCCC1	7.852%
CC(Cn1cncc1-c1cnn(Cc2ccccc2)c1)N1CCCCC1.Cl (stereo not drawn)	-9.415%
CN1CCOCC2(CCCN(C(=O)c3ccc(-n4cccc4)cc3)C2)C1.O=C(O)C(F)(F)F (stereo not drawn)	-38%
c1ccc(OCc2nc(CNCCn3cccn3)cs2)cc1	46.73%
CN(C)C(=O)CN1CCCC2(CCN(c3ccsc3)C2=O)C1.O=C(O)C(F)(F)F (stereo not drawn)	-10.79%
Clc1ccccc1C1(c2ccnc(C3CC3)n2)CCNCC1	-18.26%
Cc1cnc(CN(C)C2CCN(CC(=O)N(C)c3nccs3)C2)o1 (stereo not drawn)	15.65%
Cc1noc(C)c1CN1CC[C@H]2OCC[C@@]2(C(=O)N(C)C)C1.O=C(O)C(F)(F)F	-9.212%
COCCN1CCN(c2ccc3ccc(C(=O)NC4CC4)cn23)CC1	-14.38%
CCCC(NC(=O)c1ccccn1)c1nnc2ccccn12 (stereo not drawn)	-4.17%

Compound	Percent Effect
Cc1cccc(C2CCCN2Cc2nc(N)nc(N(C)C)n2)c1C (stereo not drawn)	47.4%
Cc1ccc(C(CCNCCCN(C)C)C2CCOC(C)(C)C2)cc1.O=C(O)C(=O)O (stereo not drawn)	-7.6%
O=C(NCCCN1CCOCC1)c1ccc(-n2ccc3ccccc32)s1	14.99%
CCCN1C[C@H]2CC[C@@H]1CN(Cc1ccc(-n3cccn3)cc1)C2	105.3%
CC(=O)N1CCN(Cc2ccccn2)CC2(CC(=O)N(C)C2)C1.O=C(O)C(F)(F)F.O=C(O)C(F)(F)F (stereo not drawn)	-32.82%
CCN1Cc2cc(F)ccc2N(CC(O)C(F)(F)F)CCC1=O (stereo not drawn)	51.9%
COCCn1cncc1CN1CCCC(C)(c2ccccc2)C1 (stereo not drawn)	52.06%
O=C(CN1CCc2sccc2C1)Nc1ccnc2ccnn12	101.6%
CNC(=O)[C@@H]1C[C@H]2CN(Cc3ccco3)C[C@H]2N1C.O=C(O)C(F)(F)F.O=C(O)C(F)(F)F	-19.75%
CNC(=O)c1cc2c(nc1N(C)C)CCN(c1ncc(C)cn1)CC2.O=C(O)C(F)(F)F	38.06%
Cc1cc(Cl)ccc1-n1ncc(C(=O)N(C)CCc2ccccn2)c1N	67.07%
COc1cccc(CN2C[C@@H]3COC[C@]3(CNC(=O)C3CC3)C2)c1.O=C(O)C(F)(F)F	18.07%
CC(Cn1cccn1)NCc1csc(-c2ccsc2)n1 (stereo not drawn)	22.32%
CN1CCN(C2COC3(CCN(Cc4ccc(F)cc4)CC3)C2)CC1.O=C(O)C(F)(F)F.O=C(O)C(F)(F)F.O=C(O)C(F)(F)F (stereo not drawn)	-9.014%
CN1C(=O)CC(c2cnn(C)c2)C12CCN(C(=O)c1ccncc1)CC2.O=C(O)C(F)(F)F (stereo not drawn)	-21.56%
CN(C)CCN1CCCC12CCN(C(=O)c1ccoc1)CC2.O=C(O)C(F)(F)F.O=C(O)C(F)(F)F	-7.317%
Cc1cccc2nc(CN3CCCC3Cn3cncn3)cn12 (stereo not drawn)	-15.33%
CCCN1CCC(c2nc3ccc(-c4ccccc4)cn3n2)CC1.O=C(O)C(F)(F)F	-8.011%
CC(=O)Nc1nc(CN2CCCC2Cn2cc(C)cn2)cs1 (stereo not drawn)	69.78%
CC(OCC1CC1)C(=O)Nc1ccn(Cc2ccccc2)n1 (stereo not drawn)	-11.4%
Cc1cc(N(C)C)nc(C2CCCNC2)n1.Cl (stereo not drawn)	-4.07%
Cc1cnc(Nc2cccc(C3CCCN3C(=O)CO)n2)s1 (stereo not drawn)	-6.272%
Cc1cccc(CN2CCc3nnc(Cn4cccc4)n3CC2)n1.O=C(O)C(F)(F)F	-14.44%
CCn1c(CN(C)Cc2cnc(C)s2)nc2c(F)cccc21	-32.12%

Compound	Percent Effect
COc1cc(CNCC(O)c2ccccc2)cc2c1OCO2.Cl (stereo not drawn)	-7.292%
CCc1noc(CS(=O)(=O)Cc2ccccc2Cl)n1	95.51%
O=C(NCc1cccs1)[C@H]1CO[C@H]2CCN(C3CCCC3)C[C@H]2C1.O=C(O)C(F)(F)F	16.16%
Cc1nc(C)n(CC2CCCN(c3ncnc4ccccc34)C2)n1 (stereo not drawn)	-1.971%
O=C(NCC(O)c1ccc(F)c(F)c1)c1ccccc1F (stereo not drawn)	-2.812%
Cc1noc(C)c1CN(C)C(C)c1cccs1 (stereo not drawn)	7.19%
CN(C)Cc1cc(C2CCN(C(=O)C3CC34CCC4)CC2)nn1C.Cl (stereo not drawn)	-10.56%
Cn1cc(CN2C[C@@H]3COC[C@@H](C(=O)N4CCCCO4)[C@@H]3C2)cn1.O=C(O)C(F)(F)F.O=C(O)C(F)(F)F	6.742%
O=C(c1ccoc1)N1CCc2ncnc(NCc3ccccn3)c2CC1	62.71%
O=C(c1cc(COc2ccc3c(c2)OCO3)[nH]n1)N1CCCC1	27.84%
Cc1nn(C)cc1CN(C)C(=O)c1ccccn1	-16.12%
CCn1nc(C)c2nc(C)nc(NCCCn3cccn3)c21	-3.879%
Cc1nc(CN2C(=O)COC3(CCN(C)CC3)C2C)cs1.O=C(O)C(F)(F)F (stereo not drawn)	-6.14%
CC(C)n1ccnc1CN1CCOC(CC2CCCCC2)C1 (stereo not drawn)	50.37%
COC1CN(C(=O)CC(C)(C)C)CCC(=O)N(C)c2ccccc21 (stereo not drawn)	48.93%
Cc1ncc2c(n1)CCCC2NC(=O)c1ccc(Cn2cccn2)cc1 (stereo not drawn)	72.35%
COc1ccc(CCNC(=O)Nc2cc(C)nn2C)cc1	8.379%
COc1cc(-c2cc(NC3CCCC3)nc3[nH]ccc23)nc(N)n1	101.075%
COCC1c2nnn(CC3CC3)c2CCN1C(=O)c1cc(C)on1 (stereo not drawn)	9.302%
O=c1c2cnc(N3CCOCC3)nc2ccn1Cc1ccco1	-1.985%
N#Cc1ccc(NC2CCN(c3ncccn3)CC2)cc1C(F)(F)F	101.3%
CCc1nnc2n1CC(CNCc1nc(C)c(C)o1)CC2 (stereo not drawn)	-15.23%
Cc1cc(C(=O)N2CCN(C)CC2)nn1CC(=O)NCc1ccccn1.Cl	-24.19%
Cc1ccc(CN2CCC3(C2)C(=O)N(CC(N)=O)c2ccccc23)s1 (stereo not drawn)	-35.1%

Compound	Percent Effect
Cc1oc(-c2ccsc2)nc1CNC(C)Cn1cccn1 (stereo not drawn)	-16.19%
Cc1ccccc1N1CCN(c2ccncn2)C(C)C1 (stereo not drawn)	56.56%
Cl.Cl.O=C(N[C@@H]1CN[C@H]2CCCO[C@H]21)c1cccnc1	-32.33%
CC(C)n1ccnc1CN1CCOC(CCc2ccccc2)C1 (stereo not drawn)	-0.01061%
O=C(O)C(F)(F)F.O=C(O)C(F)(F)F.O=C(O)C(F)(F)F.c1ccc(CN2CC[C@@H]3O[C@H](COCc4ccncc4)CC[C@@H]32)nc1	5.621%
c1ccc(Oc2ccc(OC34CCCN(CC3)C4)cc2)cc1 (stereo not drawn)	98.13%
Cc1occc1C(=O)NCC(=O)NCCOc1ccc2c(c1)CCC2	50.55%
Cc1nc(N)ncc1C(=O)N1CCCC(CCc2ccc(F)cc2)C1 (stereo not drawn)	-19.18%
CC(C)c1cc(NC(=O)CN2CCCC2Cn2cncn2)on1 (stereo not drawn)	-8.042%
CCc1nnc(CN(C)c2cc(C)nc3c(C)c(C)nn23)o1	-40%
O=C(N1CCCC1)N1CCC2(CC1)CN(c1cccnc1)C(=O)CO2.O=C(O)C(F)(F)F	-4.597%
CCN1CC(O)CN(C(=O)c2ccc(SC)cc2)CC1=O (stereo not drawn)	25.41%
c1cnn(CC2CCCCN2c2ncnc3ccsc23)c1 (stereo not drawn)	-40.74%
CC(=O)N1CCC(=O)N(C2CCCC2)Cc2ccccc21	18.8%
CCc1c(C(=O)N2C[C@H]3CC[C@@H]2CN(c2cnccn2)C3)csc1C	-16.87%
COCCn1c(-c2cccc(OC)c2)cnc1NC(=O)NCC(C)C	22.14%
Cn1nnc2c1C(COCc1ccccn1)CN(Cc1ccoc1)C2.O=C(O)C(F)(F)F.O=C(O)C(F)(F)F (stereo not drawn)	-16.51%
Cc1nnc(CSc2n[nH]c(-c3ccccn3)n2)o1	13.15%
Cc1cnn(CC2CCCN2CC(=O)Nc2nncs2)c1 (stereo not drawn)	-6.011%
COCC1CC2(CCN(c3cccc(C)n3)CC2)CN1C(C)C.O=C(O)C(F)(F)F.O=C(O)C(F)(F)F (stereo not drawn)	24.58%
COc1ccc(CN(Cc2cccnc2)CC2CCCO2)c(OC)c1.O=C(O)CC(O)(CC(=O)O)C(=O)O (stereo not drawn)	5.923%
